Assay results: PubChem BioAssay AID430 (Sanford-Burnham Center for Chemical Genomics, 2006)
Screen size: about 63,000 compounds; about 1,100 (1.7%) were called active. What follows is part of a selection rich in actives, with near analogues and random picks from the rest. Results with a measured potency or affinity are listed apart. Values without a mark were called inactive. No stated cut-off is given here; in the data, active means cytotoxicity above about 50%; inactive means the rest.

assay: cytotoxicity in HPDE-C7 cells, cell-based, fluorescence, HTS (AID 430); conditions: HPDE-C7 pancreatic duct cells viability, at 10 µM, hits give high values;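 further: cells exposed to compound for 48 hours before viability readout; 0% = vehicle and 100% = reference cytotoxic drug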

SMILES | cytotoxicity
CCCCN(CC)S(=O)(=O)c1ccc(C(=O)Nc2nnc(-c3cccs3)o2)cc1 | 49%
COc1ccc(C)cc1S(=O)(=O)N(CC(=O)O)c1ccccc1 | -0.9%
CC(=O)Nc1ccc(C(=O)CSc2nc3ccccc3n2CC(=O)N2CCCC2)cc1 | 5%
O=S(=O)(Nc1ccc2c(c1)nc1n2CCN(Cc2ccccc2)C1)c1ccc(Cl)cc1 | 68.2% (active)
O=C(Nc1ccc(N2CCN(c3ccc(O)cc3)CC2)cc1)Oc1ccccc1 | 50.7% (active)
CCCc1nc2sc3c(SCC(=O)NCc4ccco4)ncnc3c2c2c1CCC2 | 59% (active)
CCCOC(=O)c1[nH]c2c(c1C)C(=O)CC(c1ccc(OC)c(OC)c1)C2 (stereo unspecified) | -5.7%
CC(C)Sc1nc2c(cnn2-c2ccccc2)c(=O)[nH]1 | -15.9%
C=CCSC1=N/C(=C\C=C\c2ccco2)C(=O)S1 | 45.9%
CCOc1cccc(C(=O)Nc2cccc(-c3nc4ncccc4o3)c2C)c1 | 4.2%
N=c1c2c(-c3ccccc3)c(-c3ccccc3)n(Cc3ccco3)c2ncn1CCN1CCOCC1 | 29.6%
COc1ccc(C(CNC(=O)Cc2cc(OC)c(OC)c(OC)c2)N2CCCC2)cc1 (stereo unspecified) | -31.8%
Cc1cccc(S(=O)(=O)C(C#N)c2nc3ccccc3nc2N2CCCC2)c1 (stereo unspecified) | -7.1%
COc1ccc(-c2nnnn2-c2ccccc2OC)cc1 | 46.6%
CCCN(CCC)S(=O)(=O)c1ccc(C(=O)Nc2nnc(-c3cc(OC)cc(OC)c3)o2)cc1 | 47.5%
CCCc1nnc(NC(=O)c2cccc(OC)c2)s1 | -16.1%
CCC(Sc1nncn1C)C(=O)Nc1nnc(-c2ccccc2Cl)s1 (stereo unspecified) | 3.8%
CC(=O)N1c2ccccc2N(Cc2ccc(C)cc2C)C(=O)C1(C)C | 58.4% (active)
CCOC(=O)N1CCC(N(C(=O)Nc2ccccc2)C(C)CC)CC1 (stereo unspecified) | -4.7%
CCCc1[nH]n(-c2nc3ccccc3s2)c(=O)c1C=NCCN1CCOCC1 | 8.6%
CCn1c2ccccc2c2cc(NC(=O)c3ccco3)ccc21 | 57.2% (active)
O=C(Nc1ccc(NC(=O)C2CC2)nc1)c1ccccn1 | -20.6%
CCOc1ccc(N(CC(=O)N2CCc3ccccc32)S(=O)(=O)c2c(C)noc2C)cc1 | -26.9%
c1ccc2[nH]c(-c3ccnc4ccccc34)nc2c1 | 3%

SMILES | cytotoxicity
COc1ccccc1S(=O)(=O)Cc1ccc(C(=O)NCCN(C)C)o1 | 8%
CC(=O)c1cccc(S(=O)(=O)NCC(c2ccco2)N2CCCCC2)c1 (stereo unspecified) | 1%
CC(C)(C)SCCNS(=O)(=O)c1ccc(F)cc1 | 5.7%
COCCNC(=O)C1CC(c2cccc(OC)c2)=NO1 (stereo unspecified) | -6.9%
O=c1oc(-c2cccs2)nc2sc3c(c12)CCC3 | 28.2%
Cn1c(=O)c(NCCO)c2c3c(cccc31)C(=O)c1ccccc1-2 | -8.4%
N#CCSc1nnc(COc2cccc3ccccc23)n1-c1ccccc1 | 37.6%
CCOC(=O)CSC1=C(C#N)C(c2ccccc2OC)CC(=O)N1 (stereo unspecified) | 54.9% (active)
Cc1cc(C(=O)CSc2nnc(Nc3ccccc3)s2)c(C)n1CC1CCCO1 (stereo unspecified) | 2.6%
O=C(c1ccc(COc2ccccc2Cl)o1)N1CCN(c2ccccc2)CC1 | -4.6%
COc1ccc(CC(=O)Nc2ccc(-c3noc(-c4cccc(OC)c4)n3)cc2)cc1 | 1%
Cc1ccc2cc(CN(Cc3ccc(F)cc3)Cc3nnnn3C3CCCC3)c(=O)[nH]c2c1 | 23.4%
O=C(CCCCCN1C(=O)CCC1=O)Nc1ncn[nH]1 | -2.1%
COc1nc(Nc2cccc(C(F)(F)F)c2)nc(OC)n1 | -28.1%
CC(C)c1nc(N2CCN(C(=O)c3ccco3)CC2)c2c3c(sc2n1)CCCC3 | -21.7%
CC1CCN(S(=O)(=O)c2ccc(NC(=O)Cn3nnc(-c4ccccc4)n3)cc2)CC1 | 3.7%
CN(C)S(=O)(=O)c1ccc(C(=O)Nc2ccccn2)cc1 | 0.8%
Cc1ccc(Cn2c(=N)c(C(=O)NCc3ccco3)cc3c(=O)n4ccccc4nc32)cc1 | -10.8%
CCc1cc(C(=O)Cc2nc3ccccc3[nH]2)c(O)cc1O | 9.1%
Cc1ccc(O)c(C(=O)c2cnc3c(c2)CN(CCC(C)C)C(=O)N3)c1 | -5.5%
COc1cccc(C(=O)Nc2ccc(-c3nc4ccccc4o3)c(O)c2)c1 | 15.3%
COc1ccc(S(=O)(=O)NCCC(=O)NCc2cccs2)cc1 | -13.7%
CCn1c(SCC(=O)c2cc(OC)ccc2OC)nnc1-c1ccncc1 | 6.4%
COc1ccccc1OCc1nc(C#N)c(NCc2ccco2)o1 | 3.4%

SMILES | cytotoxicity
Cc1cc(NC(=O)c2cc3n(n2)C(C(F)(F)F)CC(c2ccc(Cl)c(Cl)c2)N3)no1 (stereo unspecified) | 2.8%
CC(OC(=O)c1cccc(NS(C)(=O)=O)c1)C(=O)Nc1ccc(N2CCOCC2)cc1 (stereo unspecified) | -30.2%
CCN1C(=O)c2cccc3c(S(=O)(=O)Nc4ncccc4C)ccc1c23 | 23.7%
O=C(Nc1nnc(-c2cccs2)o1)c1cccc(Oc2ccccc2)c1 | 50.4% (active)
COc1cccc(OCc2nnc(SCC(=O)OC3CCCCC3)n2C)c1 | -7.5%
Cc1ccc(-c2cc(C(=O)N3CCN(c4ncccn4)CC3)c3ccccc3n2)cc1 | 57.3% (active)
CCCOc1ccc(C2c3c(oc4cc(C)c(C)cc4c3=O)C(=O)N2CCCN(C)C)cc1 (stereo unspecified) | -4.2%
COc1cc(O)c(NC(C)=O)c2nonc12 | -7.7%
CCOC(=O)c1[nH]c(C)c(C(=O)N2CCN(C(=O)c3ccco3)CC2)c1C | -21.3%
CCn1c(COc2cccc(C)c2)nnc1SCC(=O)N1CCCC1 | -3.1%
CCNc1nc(CC)nc2c1oc1ccccc12 | -12.6%
O=C(NCc1ccc(F)cc1)c1ccc(CS(=O)(=O)Cc2ccccc2F)o1 | -13.3%
COc1ccccc1N1CC(C(=O)OCC(=O)c2ccc(F)cc2)CC1=O (stereo unspecified) | -16.4%
C=CCn1c(SCC(=O)NCc2ccco2)nc2sc3c(c2c1=O)CCCCC3 | 2.9%
OC1(c2cccc(C(F)(F)F)c2)CCN(c2ncnc3c2[nH]c2ccccc23)CC1 | 123% (active)
COCCN(CC(=O)NCc1ccc(F)cc1)C(=O)CCC(=O)Nc1nccs1 | 3.1%
COc1ccc(S(=O)(=O)n2nc(OC(=O)c3ccc(C)cc3)cc2N)cc1 | -9.2%
O=C(Nc1cccc2nsnc12)c1ccc2c(c1)OCCO2 | -5.8%
CCOC(=O)C1(C)NC(c2ccc(N(C)C)cc2)C2C(=O)N(CC)C(=O)C21 (stereo unspecified) | -12.4%
COc1ccc(N2C(=O)CC(N3CCN(C4CCc5ccccc5C4)CC3)C2=O)cc1 (stereo unspecified) | -10.3%
CCc1cc(C(=O)Cc2cnn(-c3ccccc3)c2)c(O)cc1O | 14.9%
O=C1CC(N2CCOCC2)C(=O)N1c1ccc2c(c1)OCO2 (stereo unspecified) | -4.6%
CCCOc1ccc(C2C(=O)N(C3CCCCC3)CC(=O)N2CCC)cc1OC (stereo unspecified) | -24.3%
CCN(CC)CCCN(Cc1cc2cc3c(cc2[nH]c1=O)OCCO3)C(=O)Nc1ccc(F)cc1 | 0.9%

SMILES | cytotoxicity
CC(=O)c1sc(Nc2nc3ccc(F)cc3s2)nc1C | 58.8% (active)
O=C(Nc1c(F)cc(F)cc1Br)c1cc(-c2ccco2)on1 | 58.5% (active)
CCN1CCN(c2ncc(C(=O)Nc3cc(Cl)ccc3OC)c3ccccc23)CC1 | 82.5% (active)
CC1(C)C(c2cccs2)=NC(c2ccccc2)N1O (stereo unspecified) | -25.9%
CCN(CCCNC(=O)CC(C(=O)N1CCc2ccccc21)n1ccnc1)c1ccccc1 (stereo unspecified) | -6.9%
COc1ccc(N(CC(=O)N2CCc3ccccc3C2)S(=O)(=O)c2c(C)[nH]c(=O)[nH]c2=O)cc1 | -21.6%
CCOc1ccccc1NC(=O)Cn1nnc(C(=O)NCc2ccco2)c1N | 63% (active)
CCCn1c(C)cc(=O)c2cc(NC(=O)c3ccccn3)ccc21 | 16.1%
Cc1cccc(N(Cc2nnc3n2CCCCC3)C(=O)Nc2ccccc2)c1 | -21.7%
COc1ccc(C(=O)CCN2CCCCCC2)cc1 | 19.8%
O=c1[nH]cnc2c1oc1ccccc12 | 1.3%
COC(=O)c1c(-c2cccs2)csc1NC(=O)CN1CCOCC1 | -10.4%
Cc1ccc(-c2csc3ncnc(-n4nc(C)cc4N)c23)cc1 | 0.5%
O=C(CSc1ncn(-c2ccccc2)n1)Nc1nc2ccccc2s1 | 9.1%
c1ccc2c(c1)oc1c(N3CCN(Cc4ccc5c(c4)OCO5)CC3)ncnc12 | 8.4%
Cc1csc2ncc(C(=O)NCc3ccc4c(c3)OCO4)c(=O)n12 | 67.4% (active)
O/N=C(\Cc1cscn1)c1ccc(O)cc1O | -6.8%
COCc1nc(-c2cc(OC)c(OC)c(OC)c2)no1 | -19%
CCC1Sc2ccccc2N(CC(=O)NCCC(C)C)C1=O (stereo unspecified) | -14.5%
COc1ccc(NC(=O)c2ccc(COc3ccccc3Br)o2)cc1OC | 36.6%
CC(C)c1nc2sc3c(SCC(=O)NCc4ccco4)ncnc3c2c2c1CCC2 | 5.7%
CCN(CC)CCCNC(=O)Cn1ncc2c(=O)oc3ccc(C)cc3c21 | 1.6%
Cc1ccc2c(c1)c1ncnc(N3CCOCC3)c1n2C | -13.7%
Fc1ccc2[nH]c3c(N4CCN(C5CCCCC5)CC4)ncnc3c2c1 | 10.6%
